Data on 19 molecules can be found in PubChem BioAssay (NCATS).

Several values for one entry are separate records, joined by “and”; a condition that tells them apart may be missing. Equal entries are not always repeated. Records with an inconclusive call do not appear. Entries that show only a call come without a potency. Activity calls are given as the source filed them. Unless noted, calls come from the whole dose curve; as a rule, active = well fitted curve in the direction sought with a large enough effect; inconclusive = small, poorly fitted or top-dose-only effect, or another doubt; inactive = no such curve, though single readings can be large; an effect the other way counts as inactive or inconclusive.

Experiment [1] addresses Luciferin 4-monooxygenase (Photinus pyralis) (UniProt P08659). The experiment can be described thus: Biochemical firefly luciferase enzyme assay for NPC (AID 624030).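 Note: purified P. pyralis luciferase at 10 nM with luciferin and ATP substrate; series mostly up to about 59 µM; nearly all actives have a fitted effect of over 70% in size.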 In short, it runs like this:
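Counter-screen for direct inhibition of the luciferase enzyme by approved-drug library compounds, run at 10 nM enzyme in 50 mM Tris acetate (final). Luminescence was read within 5 min of enzyme-buffer addition and normalized to PTC124 versus DMSO (0%).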

Experiment [2] can be described thus: S16 Schwann cell viability assay (CellTiter-Glo assay) (AID 624031).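 Note: cellular ATP luminescence as a viability measure; series mostly up to about 58 µM; nearly all actives have a fitted effect of over 70% in size.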 In short, it runs like this:
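Untransfected S16 rat Schwann cells; compound 24 h, 37 °C/5% CO2; CellTiter-Glo ATP luminescence. % activity vs no-cell wells and DMSO controls (0%); concentration-effect curves classed by r2, response magnitude, activity.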

Experiment [3] can be described thus: Cytotoxicity counterscreen for NFkB agonists and antagonists (AID 624476;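 note: cells exposed to compound for 48 hours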; note: potency is the fitted concentration of half-maximal effect). (The purpose of a counterscreen is to sort out artefacts and off-target activity.)
A short description of experiment [4]: qHTS Assay for Identification of Small Molecule Agonists for NFkB Signaling Pathway. (AID 624478). Put shortly:
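NFkB-bla ME-180 cells carry a beta-lactamase reporter. They received compound plus TNF alpha at 10 pM final (its EC50) for 5 h at 37 C. Reporter activity was read as 460/530 nm emission ratio after 2 h LiveBLAzer substrate loading.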
Background: qHTS replaces the single test concentration by a dilution series.

Experiment [5] concerns the target Glutaminase kidney isoform, mitochondrial (Homo sapiens) (UniProt O94925). The experiment can be described thus: qHTS for Inhibitors of Glutaminase (GLS): LOPAC Validation (AID 624146).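 Note: glutamate product detected by oxidase and peroxidase coupled Amplex red fluorescence gain; series mostly up to about 46 µM; nearly all actives have a fitted effect of over 60% in size.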 In short, it runs like this: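 hKGA in 45 mM KH2PO4 (pH 8.2), 0.02% Tween-20 with compound, then 1mM L-Glutamine (stock as added) plus glutamate oxidase/HRP/Amplex red coupling mix. Fluorescence read initially and after 30 min at RT; signal change reflects glutamate formation.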

Experiment [6] in a line: qHTS of Trypanosoma Brucei Inhibitors: LOPAC Validation (AID 624147). Put shortly: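 Luminescence from Kinase-Glo Plus, added after a 45-minute room-temperature reaction, served as the end-point read-out. The enzyme and substrate were preincubated with compound before ADP (130 uM final) initiated turnover. Concentration-effect curves came from normalized qHTS data.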
For experiment [7], the target named is Glucagon-like peptide 1 receptor (Homo sapiens) (UniProt P43220). As to the kind of experiment: qHTS of GLP-1 Receptor Agonists: LOPAC Validation (AID 624148).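 Note: higher luminescence signal means agonism.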 Put shortly:
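HEK293 cells stably co-expressing a cAMP-responsive luciferase reporter and a hypersensitive GLP-1R were plated 12 h at 37 °C and exposed to compounds for 4-6 hr at 37 °C, 5% CO2. Luminescence was read 12 min after adding detection reagent.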

Experiment [8] is described as follows: qHTS of Nrf2 Activators: LOPAC Validation (AID 624149). Put shortly: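 AREc32_Fluc cells, 1000/well in OPTI-MEM with 5% FBS, grown overnight, then exposed to compounds for 24 hr at 37 deg C, 5% CO2. ARE-driven firefly luciferase read by Steady-Glo luminescence after 30 min at RT.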
Experiment [9] can be described thus: HTS Assay for Allosteric Antagonists of the Human D2 Dopamine Receptor: Hit Validation in HTRF (AID 624455).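 Note: stable D1 dopamine receptor cell line scored for blocking the D1 response.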 In short, it runs like this:
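Hit validation in cells stably expressing the D1 dopamine receptor, run in HTRF format. Compounds were tested for their ability to inhibit the D1-mediated response.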
(In TR-FRET formats the signal depends on donor and acceptor labels being close together.)

Experiment [10] deals with Glucocorticoid receptor (Homo sapiens) (UniProt P04150). As to the kind of experiment: qHTS assay for small molecule antagonists of glucocorticoid receptor signaling (AID 588533; active = well fitted inhibition curve with a large enough effect in the signal ratio, with a control signal flat, not every such curve was filed as active; the % refers to the signal ratio;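 note: cells stimulated with 2 nM dexamethasone as agonist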). Put shortly: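 Antagonist-mode qHTS: compound titrations added to GRE-bla HeLa cells, then dexamethasone 2 nM final; 18 h, 37 C. CCF4 FRET fluorescence normalized to dexamethasone and DMSO; IC50 from Hill fit.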
Chain of Glucocorticoid receptor (Homo sapiens) (P04150 whole entry, looked up): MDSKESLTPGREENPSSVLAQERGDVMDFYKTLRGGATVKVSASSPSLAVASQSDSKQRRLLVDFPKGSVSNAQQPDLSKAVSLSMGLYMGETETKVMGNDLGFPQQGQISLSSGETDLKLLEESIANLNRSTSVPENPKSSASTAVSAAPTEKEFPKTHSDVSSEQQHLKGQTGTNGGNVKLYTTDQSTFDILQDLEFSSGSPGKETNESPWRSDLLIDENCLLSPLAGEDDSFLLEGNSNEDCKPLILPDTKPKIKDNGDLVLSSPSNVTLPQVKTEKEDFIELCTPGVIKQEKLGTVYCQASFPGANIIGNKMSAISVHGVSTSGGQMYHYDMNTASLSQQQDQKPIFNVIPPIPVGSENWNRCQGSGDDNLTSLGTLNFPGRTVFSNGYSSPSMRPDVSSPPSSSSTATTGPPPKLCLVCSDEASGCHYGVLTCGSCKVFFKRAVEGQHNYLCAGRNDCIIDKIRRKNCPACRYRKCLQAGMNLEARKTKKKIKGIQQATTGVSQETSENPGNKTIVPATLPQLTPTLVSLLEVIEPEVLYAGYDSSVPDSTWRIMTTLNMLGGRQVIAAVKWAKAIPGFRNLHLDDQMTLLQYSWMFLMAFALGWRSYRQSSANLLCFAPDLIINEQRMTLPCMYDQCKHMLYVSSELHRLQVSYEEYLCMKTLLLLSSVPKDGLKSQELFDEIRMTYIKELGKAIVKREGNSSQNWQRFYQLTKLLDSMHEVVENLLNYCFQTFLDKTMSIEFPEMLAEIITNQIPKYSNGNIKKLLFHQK

For experiment [11], the target named is Vitamin D3 receptor (Homo sapiens) (UniProt P11473). As to the kind of experiment: qHTS assay for small molecule antagonists of vitamin D receptor signaling (AID 588541; calls by dose curve;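 note: receptor activated by calcitriol during compound treatment; series mostly up to about 77 µM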). Put shortly:
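VDR-UAS-bla HEK293T cells (2000/well, 2% charcoal-stripped FBS) were treated with titrated compounds plus 1-alpha,25-dihydroxyvitamin D3 (50 nM or 3 nM final) for 16 h at 37 C. CCF4 beta-lactamase fluorescence was read; Hill fits gave IC50.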

Experiment [12] shares this target. The experiment can be described thus: qHTS assay for small molecule agonists of vitamin D receptor signaling (AID 588543; calls by dose curve). Put shortly:
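Measured: β-lactamase reporter activity (CCF4, 405 nm excitation, 460/530 nm emission) in HEK293T VDR-UAS-bla cells after 16 h compound exposure at 37 °C. Normalization against 50 nM 1α,25-dihydroxyvitamin D3 and DMSO; Hill-fit EC50.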

A short description of experiment [13]: qHTS assay for small molecule agonists of retinoid X receptor alpha signaling (AID 588544; calls by dose curve). The settings on record: HEK293T RXRa-UAS-bla, beta-lactamase reporter, 18 h; 530 nm emission.
Experiment [14] addresses Retinoic acid receptor RXR-alpha (Homo sapiens) (UniProt P19793). The description is as above.
Experiment [15] has as its target Thyroid hormone receptor beta (Homo sapiens) (UniProt P10828). The experiment can be described thus: qHTS assay for small molecule agonists of thyroid hormone receptor beta signaling (AID 588545; calls by dose curve). Put shortly: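 TR-UAS-bla GripTite HEK 293 cells (2500/well, medium with 2% charcoal/dextran FBS) were treated in agonist mode for 18 h at 37 C, titrated. Beta-lactamase was read by CCF4 ratio after 2 h; normalized to 10 nM T3 (100%) and DMSO, Hill-fitted for EC50 and efficacy.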

A short description of experiment [16]: qHTS assay for small molecule antagonists of retinoid X receptor alpha signaling (AID 588546; active = well fitted inhibition curve with a large enough effect in the signal ratio, with a control signal flat, not every such curve was filed as active; the % refers to the signal ratio;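 note: cells stimulated with 9-cis-retinoic acid as agonist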). The settings on record: HEK293T RXRa-UAS-bla, beta-lactamase ratio, antagonist mode; measured here: W530 green channel, cytotoxicity proxy. Put shortly: (§1)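 Beta-lactamase reporter inhibition, read as CCF4 fluorescence ratio (ex 405, em 460/530 nm) after 2 h at RT. HEK293T UAS-bla cells, 2500/well, were stimulated with 9-cis-RA at 500 or 100 nM final alongside test compound for 18 h at 37 C.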

Experiment [17] deals with Retinoic acid receptor RXR-alpha (Homo sapiens) (UniProt P19793). The description is as above. Conditions: HEK293T RXRa-UAS-bla, beta-lactamase ratio, antagonist mode. Put shortly:
as §1

Experiment [18] concerns the target Thyroid hormone receptor beta (Homo sapiens) (UniProt P10828). The experiment can be described thus: qHTS assay for small molecule antagonists of thyroid hormone receptor beta signaling (AID 588547; active = well fitted inhibition curve with a large enough effect in the signal ratio, with a control signal flat, not every such curve was filed as active; the % refers to the signal ratio;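 note: cells stimulated with 0.4 nM T3 agonist during compound exposure; series mostly up to about 77 µM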). The settings on record: TR-UAS-bla HEK293, beta-lactamase ratio, antagonist mode, 18 h. In short, it runs like this:
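TR-UAS-bla GripTite HEK293 cells in 2% charcoal/dextran FBS medium were preincubated 4 h at 37 C, given compound (0.59 nM to 92 uM) plus 0.4 nM T3 (final) for 18 h, then CCF4 for 2 h at RT; Hill fit gave IC50.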

Experiment [19] concerns the target Voltage-gated inwardly rectifying potassium channel KCNH2 (Homo sapiens) (UniProt Q12809). As to the kind of experiment: qHTS Assay for Small Molecule Inhibitors of the Human hERG Channel Activity (AID 588834).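 Note: top concentration of the series differs between compounds; lower thallium flux fluorescence means stronger hERG block; nearly all actives have a fitted effect of over 50% in size.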 In short, it runs like this:
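Blockade is seen as reduced FluxOR thallium-flux fluorescence in U2OS cells expressing hERG from a BacMam construct, in Opti-MEM with 2% FCS. Concentration-response data fitted to the Hill equation for AC50.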

The nature of experiment [20]: S16 Schwann cell PMP22 intronic element beta-lactamase assay (AID 624044; calls by dose curve; note: nearly all actives have a fitted effect of over 15% in size). In short, it runs like this: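 Rat S16 Schwann cells with beta-Lac driven by a PMP22 intronic element, compound-treated 24 h at 37 °C. LiveBLAzer FRET B/G read: 460 nm normalized to potassium clavulanate vs DMSO; 535 nm FRET as viability; concentration-effect curves classified.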

Chain of Thyroid hormone receptor beta (Homo sapiens) (P10828 whole entry, looked up): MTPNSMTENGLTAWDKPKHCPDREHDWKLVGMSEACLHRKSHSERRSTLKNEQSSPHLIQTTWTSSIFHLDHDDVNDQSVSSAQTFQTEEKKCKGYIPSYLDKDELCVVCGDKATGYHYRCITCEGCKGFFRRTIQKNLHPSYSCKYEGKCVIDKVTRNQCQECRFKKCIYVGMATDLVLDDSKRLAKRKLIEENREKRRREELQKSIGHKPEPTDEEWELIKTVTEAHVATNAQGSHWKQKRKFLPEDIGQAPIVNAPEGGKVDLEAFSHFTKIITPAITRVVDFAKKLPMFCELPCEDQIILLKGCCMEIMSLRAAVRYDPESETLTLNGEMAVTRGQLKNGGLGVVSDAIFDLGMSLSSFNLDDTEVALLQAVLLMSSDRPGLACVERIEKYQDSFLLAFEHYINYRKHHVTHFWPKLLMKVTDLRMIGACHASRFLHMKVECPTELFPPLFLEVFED
Chain of Vitamin D3 receptor (Homo sapiens) (P11473 whole entry, looked up): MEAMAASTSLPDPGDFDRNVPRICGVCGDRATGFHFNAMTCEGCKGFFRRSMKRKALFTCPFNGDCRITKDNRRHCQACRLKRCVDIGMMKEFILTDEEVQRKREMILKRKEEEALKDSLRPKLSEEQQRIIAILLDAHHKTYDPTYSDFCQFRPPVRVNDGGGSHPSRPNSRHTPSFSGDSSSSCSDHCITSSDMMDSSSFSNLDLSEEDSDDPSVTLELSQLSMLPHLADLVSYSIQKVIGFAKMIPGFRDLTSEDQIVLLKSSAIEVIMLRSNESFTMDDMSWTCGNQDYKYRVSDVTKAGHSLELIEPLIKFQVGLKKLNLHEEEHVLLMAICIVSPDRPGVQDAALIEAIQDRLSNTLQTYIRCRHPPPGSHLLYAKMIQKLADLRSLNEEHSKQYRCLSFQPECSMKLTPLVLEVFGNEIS
Chain of Luciferin 4-monooxygenase (Photinus pyralis) (P08659 whole entry, looked up): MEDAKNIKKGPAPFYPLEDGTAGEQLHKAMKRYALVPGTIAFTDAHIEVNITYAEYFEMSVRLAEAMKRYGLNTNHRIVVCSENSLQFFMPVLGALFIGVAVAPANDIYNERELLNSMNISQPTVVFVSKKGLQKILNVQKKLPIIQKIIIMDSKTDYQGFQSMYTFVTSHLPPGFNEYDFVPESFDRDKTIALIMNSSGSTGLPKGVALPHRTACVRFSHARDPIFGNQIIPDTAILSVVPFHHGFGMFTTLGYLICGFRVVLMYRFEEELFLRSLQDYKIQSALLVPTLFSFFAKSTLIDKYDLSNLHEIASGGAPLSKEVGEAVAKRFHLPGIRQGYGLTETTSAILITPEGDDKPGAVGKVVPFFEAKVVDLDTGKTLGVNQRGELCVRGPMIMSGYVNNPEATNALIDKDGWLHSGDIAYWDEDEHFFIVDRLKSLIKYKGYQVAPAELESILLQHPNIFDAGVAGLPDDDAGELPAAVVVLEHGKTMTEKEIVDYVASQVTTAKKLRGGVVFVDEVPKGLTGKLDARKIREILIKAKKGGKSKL
Chain of Retinoic acid receptor RXR-alpha (Homo sapiens) (P19793 whole entry, looked up): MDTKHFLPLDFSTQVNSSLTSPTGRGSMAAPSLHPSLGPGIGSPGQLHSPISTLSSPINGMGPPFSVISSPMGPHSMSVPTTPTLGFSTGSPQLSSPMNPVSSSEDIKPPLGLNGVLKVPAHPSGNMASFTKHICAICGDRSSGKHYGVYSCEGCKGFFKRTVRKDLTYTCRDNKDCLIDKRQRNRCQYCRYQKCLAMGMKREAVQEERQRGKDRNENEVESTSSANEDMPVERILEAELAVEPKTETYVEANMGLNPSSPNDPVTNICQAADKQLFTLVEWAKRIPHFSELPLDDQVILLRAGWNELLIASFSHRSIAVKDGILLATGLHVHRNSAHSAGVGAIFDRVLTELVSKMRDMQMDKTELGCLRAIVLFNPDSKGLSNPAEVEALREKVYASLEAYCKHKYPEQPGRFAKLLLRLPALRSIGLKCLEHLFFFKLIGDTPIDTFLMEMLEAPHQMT
Chain of Voltage-gated inwardly rectifying potassium channel KCNH2 (Homo sapiens) (Q12809 whole entry, looked up): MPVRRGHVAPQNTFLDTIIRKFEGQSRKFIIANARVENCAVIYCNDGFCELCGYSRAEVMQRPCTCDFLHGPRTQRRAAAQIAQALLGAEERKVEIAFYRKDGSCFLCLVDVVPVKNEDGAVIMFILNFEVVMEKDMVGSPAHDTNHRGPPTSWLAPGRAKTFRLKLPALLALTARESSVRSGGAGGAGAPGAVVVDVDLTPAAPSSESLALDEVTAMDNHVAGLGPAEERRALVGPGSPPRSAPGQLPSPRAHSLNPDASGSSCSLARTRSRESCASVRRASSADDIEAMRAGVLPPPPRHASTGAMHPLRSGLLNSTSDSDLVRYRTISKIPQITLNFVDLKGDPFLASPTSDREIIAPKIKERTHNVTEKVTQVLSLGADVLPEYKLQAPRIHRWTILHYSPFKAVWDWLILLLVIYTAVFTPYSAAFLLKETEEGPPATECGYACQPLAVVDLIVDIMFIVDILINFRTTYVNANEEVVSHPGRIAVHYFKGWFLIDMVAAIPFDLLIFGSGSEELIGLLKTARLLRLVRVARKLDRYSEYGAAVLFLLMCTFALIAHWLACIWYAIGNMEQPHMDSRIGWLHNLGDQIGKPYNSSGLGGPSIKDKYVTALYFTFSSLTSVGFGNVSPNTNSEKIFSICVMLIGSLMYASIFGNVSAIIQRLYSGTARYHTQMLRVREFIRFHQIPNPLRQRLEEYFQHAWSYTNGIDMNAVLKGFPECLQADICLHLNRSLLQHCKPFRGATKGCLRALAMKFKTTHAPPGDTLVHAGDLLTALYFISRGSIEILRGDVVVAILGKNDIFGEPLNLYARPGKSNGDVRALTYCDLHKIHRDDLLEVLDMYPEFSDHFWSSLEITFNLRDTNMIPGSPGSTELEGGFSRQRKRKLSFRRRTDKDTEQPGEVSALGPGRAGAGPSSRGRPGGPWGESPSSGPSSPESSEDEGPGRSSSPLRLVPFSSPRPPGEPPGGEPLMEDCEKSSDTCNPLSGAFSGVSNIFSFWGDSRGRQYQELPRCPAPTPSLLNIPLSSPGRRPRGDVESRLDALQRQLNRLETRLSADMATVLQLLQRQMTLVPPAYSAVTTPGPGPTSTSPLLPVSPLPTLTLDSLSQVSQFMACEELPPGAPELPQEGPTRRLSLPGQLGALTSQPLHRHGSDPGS
Chain of Glutaminase kidney isoform, mitochondrial (Homo sapiens) (O94925 whole entry, looked up, canonical isoform): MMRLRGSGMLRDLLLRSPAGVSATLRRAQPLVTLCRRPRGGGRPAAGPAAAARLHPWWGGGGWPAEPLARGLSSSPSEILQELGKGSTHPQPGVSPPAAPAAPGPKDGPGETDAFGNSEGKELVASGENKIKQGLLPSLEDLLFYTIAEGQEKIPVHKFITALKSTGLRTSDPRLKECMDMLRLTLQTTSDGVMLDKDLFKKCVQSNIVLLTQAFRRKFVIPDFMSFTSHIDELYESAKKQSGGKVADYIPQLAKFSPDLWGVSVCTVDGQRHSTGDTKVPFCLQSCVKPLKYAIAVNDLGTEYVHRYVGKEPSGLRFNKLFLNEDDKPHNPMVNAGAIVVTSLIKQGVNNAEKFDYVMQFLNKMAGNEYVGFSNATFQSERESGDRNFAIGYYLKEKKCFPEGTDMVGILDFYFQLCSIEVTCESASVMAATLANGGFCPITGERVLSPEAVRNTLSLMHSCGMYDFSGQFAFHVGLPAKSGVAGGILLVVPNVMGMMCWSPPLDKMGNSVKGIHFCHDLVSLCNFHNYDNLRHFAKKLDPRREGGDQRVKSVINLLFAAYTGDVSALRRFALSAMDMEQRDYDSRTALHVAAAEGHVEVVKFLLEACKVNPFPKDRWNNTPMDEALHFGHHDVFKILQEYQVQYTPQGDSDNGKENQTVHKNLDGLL
Chain of Glucagon-like peptide 1 receptor (Homo sapiens) (P43220 whole entry, looked up): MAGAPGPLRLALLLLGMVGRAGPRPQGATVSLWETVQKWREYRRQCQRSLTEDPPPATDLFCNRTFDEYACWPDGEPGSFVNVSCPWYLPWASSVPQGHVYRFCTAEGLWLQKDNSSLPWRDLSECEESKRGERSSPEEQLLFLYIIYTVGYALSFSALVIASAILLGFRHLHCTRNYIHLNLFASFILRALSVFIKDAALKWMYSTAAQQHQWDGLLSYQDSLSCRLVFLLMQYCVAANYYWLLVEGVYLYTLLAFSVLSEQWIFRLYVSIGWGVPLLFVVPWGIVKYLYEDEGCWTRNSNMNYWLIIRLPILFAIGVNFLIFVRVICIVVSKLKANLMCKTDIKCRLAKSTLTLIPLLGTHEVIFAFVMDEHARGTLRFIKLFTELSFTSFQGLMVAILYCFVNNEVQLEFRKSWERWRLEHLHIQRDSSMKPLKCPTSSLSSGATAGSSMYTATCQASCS

Regarding `COc1cc2c(cc1OC)CC(=O)N(CCCN(C)C[C@H]1Cc3cc(OC)c(OC)cc31)CC2`, the molecule was classed as inactive in experiment [1], in [2] and in experiment [4]. Moreover, in experiment [3], the Potency result is “inactive”.
With `CCCCc1ccc(NS(=O)(=O)c2ccc(C)c(C(=O)N3CCN(c4cccc(C)c4C)CC3)c2)cc1`, the Potency in experiment [3] was 20.9 µM (active).
For `C[C@H]1O[C@@H](n2cc(F)c(=O)[nH]c2=O)[C@H](O)[C@H]1O`, the molecule was called inactive in experiment [5], in experiment [6], in [7], in [8] and in [9].
Turning to `CC(C)CN(C[C@@H](O)[C@H](Cc1ccccc1)NC(=O)O[C@H]1CO[C@H]2OCC[C@H]21)S(=O)(=O)c1ccc(N)cc1`, the outcome in experiment [1] and in experiment [2] was inactive.
Turning to `C[C@@H]1C[C@H]2[C@@H]3CCC4=CC(=O)C=C[C@]4(C)[C@@]3(F)[C@@H](O)C[C@]2(C)[C@@]1(O)C(=O)CO`, the molecule was classed as inactive in experiment [10], in [11], in experiment [12], in experiment [14] and in experiment [15]. Moreover, the max response in experiment [13] is 10.8% and 0.324%; in experiment [16], 18.8% and -5.96%; in [17], -0.0279% (inactive) and -1.12% (inactive). For the same molecule, the activity change % (negative = inhibition) in [18] was 1.08% (inactive) and 5.56% (inactive). Also, in experiment [19], the Potency result was “inactive”.
With `CC[C@H]1OC(=O)[C@H](C)[C@@H](O[C@H]2C[C@@](C)(OC)[C@@H](O)[C@H](C)O2)[C@H](C)[C@@H](O[C@@H]2O[C@H](C)C[C@H](N(C)C)[C@H]2O)[C@](C)(O)C[C@H](C)C(=NOCOCCOC)[C@H](C)[C@@H](O)[C@]1(C)O`, the molecule was classed as inactive in experiment [1].
With `CC(C)(CO)[C@@H](O)C(=O)NCCC(=O)O`, the molecule was classed as inactive in [1].
Regarding `O=C1C(CCC(O)c2ccc(F)cc2)C(c2ccc(O)cc2)N1c1ccc(F)cc1` (stereo not drawn), the outcome in experiment [1], in [2] and in experiment [4] was inactive. For the same molecule, the Potency entry in experiment [20] and in experiment [3] was “inactive” throughout.
In the case of `Nc1ccc(-c2ccc3ncc4ccc(=O)n(-c5cccc(C(F)(F)F)c5)c4c3c2)cn1`, in experiment [3], the Potency is 0.833 µM (active). For the same molecule, the molecule was classed as inactive in experiment [4].
For `CN(C)CCN(C)C(=O)c1ccc(NC(=O)Nc2ccc(-c3nc(N4CCOCC4)c4ccn(CC(F)(F)F)c4n3)cc2)cc1`, in that order: 4.18 µM (active) and “inactive”.
On to `COc1nc(C)cnc1NS(=O)(=O)c1cccnc1-c1ccc(-c2nnco2)cc1`, for which the Potency entry in experiment [3] is “inactive”. Besides, the call in experiment [4] was inactive.
Regarding `Cc1cc2c(cc1C1(c3ccc(C(=O)O)cn3)CC1)C(C)(C)CCC2(C)C`, in [4], the molecule was called inactive.
With `COc1cccc(OC)c1-c1cc(C(=O)NC2(C(=O)O)C3CC4CC(C3)CC2C4)nn1-c1ccnc2cc(Cl)ccc12` (stereo not drawn), the Potency in [3] is 14.8 µM (active). For the same molecule, the result in experiment [4] was inactive.
As to `Cc1csc(-c2nnc(Nc3ccc(Oc4ncccc4-c4ccnc(N)n4)cc3)c3ccccc23)c1`, the Potency result in experiment [3] is “inactive”. In addition, the call in [4] was inactive.
Take `CCN(CC)CCCCNc1nc2cc(Cl)c(Cl)cc2nc1-c1ccc(-c2cccs2)s1`: in [4], the outcome was inactive.
As for `CCCCOCCOc1nc(-c2ccc(C(=O)O)c(F)c2)sc1C`, the Potency entry in experiment [3] was “inactive”. Also, in experiment [4], the outcome was inactive.
As for `CC(C)n1c(C=C[C@H](O)C[C@H](O)CC(=O)O)c(-c2ccc(F)cc2)c2ccccc21`, the Potency entry in experiment [3] was “inactive”. Moreover, in experiment [4], the result was inactive.
As to `CC(O)=C(C#N)C(=O)Nc1ccc(C(F)(F)F)cc1`, in [4], the molecule was called inactive.
As for `NC(=O)c1ccc(N(C(N)=O)c2c(F)cccc2F)nc1-c1ccc(F)cc1F`, the Potency result in experiment [3] was “inactive”. In addition, the call in experiment [4] was inactive.
